Screening data from PubChem BioAssay.
In the library only some 17% were active in any assay of this set; here they are far more common.
TGFb SMAD3 inh: inhibitors of TGF-b signaling; actives 1.2% (n = 410,000); AID 588855; Potency, µM (highest dose often 46.1 µM), actives largely listed as inhibitors; HepG2 CAGA-GFP TGF-b/SMAD3 reporter, GFP fluorescence, 18 h; TGF-beta stimulated, 500 pg/mL final; further: nearly all actives have a fitted effect of over 65% in size
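GFP signal (ex488/em500-530) from TGF-beta-stimulated HEPG2 CAGA-GFP cells, 500 pg/mL final, 18 h at 37 degrees C in DMEM plus 1% FBS, normalized to unstimulated and DMSO-stimulated controls.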
HT1080 IDH1KD tx: toxicity to HT-1080 IDH1 knockdown cells (counter line); AID 686971; Potency, µM (series often up to 46.1 µM), usual class: cytotoxic; actives 2% (n = 360,000); HT-1080 IDH1 knockdown viability, ATP luminescence, 48 h
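Luminescent ATP read-out (CellTiter-Glo, 10 min at room temperature) after 48 h compound exposure at 37 °C gave viability of IDH1-knockdown HT-1080 cells. Activity was normalised to DMSO and cell-free wells, then fitted as concentration-response curves.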
DT40 TDP1 CPT: growth inhibition of DT40 Tdp1-/-;hTDP1 cells with camptothecin (screen for TDP1 inhibitors) | chicken DT40 Tdp1-/-;hTDP1 cells + 20 nM CPT, ATP luminescence, 48 h | AID 686979 | actives 12% (n = 420,000) | Potency, µM (top dose mostly 46.2 µM), actives largely listed as inhibitors; further: nearly all actives have a fitted effect of over 55% in size
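Chicken DT40 Tdp1-/- cells stably complemented with human TDP1 were seeded at 400 cells/well in medium containing 20 nM camptothecin, exposed to pin-transferred compounds, and grown at 37 °C for at least 48 hr. Viability was read as ATP luminescence.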
DT40 TDP1 no CPT: qHTS for Inhibitors of human tyrosyl-DNA phosphodiesterase 1 (TDP1): qHTS in cells in absence of CPT; DT40 Tdp1-/- hTDP1 cells, no CPT, ATP luminescence, 48 h; Potency, µM (series often up to 46.2 µM), usual class: inhibitors; AID 686978, 2013; actives 15% (n = 420,000); further: nearly all actives have a fitted effect of over 55% in size
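Cells were dispensed at 400 per well, compounds added by pin tool, plates incubated ≥48 hr at 37 °C, then CellTiter-Glo added for 30 min at room temperature before luminescence reading. Line: DT40 Tdp1-/- complemented with hTDP1; camptothecin omitted.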
HepG2 viability: kills HepG2 cells in TGF-b inhibitor counter-screen; HepG2 CAGA-GFP viability, ATP luminescence, 18 h; Potency, µM (top dose mostly 46.1 µM), most hits filed as cytotoxic; actives 0.76% (n = 410,000)
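HepG2 CAGA-GFP cells (1000/well, DMEM with 1% FBS) received compound, then TGF-beta at 500 pg/mL final, and were incubated 18 hours at 37 degrees C. Viability was read by CellTiter-Glo luminescence. Media-only wells were set as complete cell-killing and DMSO as no toxicity.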
HT1080-NT tox: kills 2HG-producing HT-1080-NT fibrosarcoma cells. HT-1080-NT fibrosarcoma viability, CellTiter-Glo ATP luminescence, 48 h. Potency, µM (top dose mostly 46.1 µM), usual class: cytotoxic. actives 1.6% (n = 360,000);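 further: NT is the 2HG producing partner of a matched IDH1 knockdown line; nearly all actives have a fitted effect of over 55% in size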
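A 48-hour cytotoxicity screen used HT-1080-NT cells plated 2 hours before compound delivery. ATP-based CellTiter-Glo luminescence measured viability, normalized to DMSO and no-cell controls.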
A number is an active result; [ ] = another dose, or the depositor's remark. The call rests on the fitted dose curve; in most records, active means well fitted curve in the direction sought with a large enough effect; inconclusive means small, poorly fitted or top-dose-only effect, or another doubt; inactive means no such curve, though single readings can be large; an effect the other way counts as inactive or inconclusive.

`OC1COC(c2ccccc2)OC1C(O)C1OC(c2ccccc2)OCC1O` (stereo unspecified) gave TGFb SMAD3 inh inactive, HT1080 IDH1KD tx inactive, DT40 TDP1 CPT inactive, DT40 TDP1 no CPT inactive, HepG2 viability inactive and HT1080-NT tox inactive.
`CSc1ccc(CCNC(=O)c2ccc3c(c2)nc2n3CCCCC2)cc1` gave TGFb SMAD3 inh inconclusive, DT40 TDP1 CPT inactive, DT40 TDP1 no CPT 16µM and HepG2 viability inactive.
`CSc1ccccc1OCc1cc(C(=O)N(Cc2nccn2C)C(C)C)no1` gave TGFb SMAD3 inh inactive, HT1080 IDH1KD tx inactive, DT40 TDP1 CPT 18µM, DT40 TDP1 no CPT inconclusive, HepG2 viability inactive and HT1080-NT tox inactive.
Screening COc1cc(C(C)=O)ccc1COc1ccc(C(=O)OCC(=O)NC2CCS(=O)(=O)C2)cc1OC (stereo unspecified) returned TGFb SMAD3 inh inactive, HT1080 IDH1KD tx inactive, DT40 TDP1 CPT inconclusive, DT40 TDP1 no CPT 21µM, HepG2 viability inactive and HT1080-NT tox inconclusive.
`CCc1ccc(-c2nn(-c3ccc(OC)cc3)c3c2cnc2ccc(OC)cc23)cc1` gave TGFb SMAD3 inh inactive, DT40 TDP1 CPT inconclusive, DT40 TDP1 no CPT 6.51µM and HepG2 viability inactive.
Screening COc1cc2c(cc1OC)-c1cc(Nc3cccc(C)c3)nc(=O)n1CC2 returned TGFb SMAD3 inh inactive, HT1080 IDH1KD tx inactive, DT40 TDP1 CPT inconclusive, DT40 TDP1 no CPT inactive, HepG2 viability inactive and HT1080-NT tox inactive.
`N#Cc1nc(COc2ccccc2)oc1NCCCn1ccnc1` gave TGFb SMAD3 inh inactive, HT1080 IDH1KD tx inactive, DT40 TDP1 CPT inactive, DT40 TDP1 no CPT inactive, HepG2 viability inactive and HT1080-NT tox inactive.
Screening O=C(NCc1ccc(F)cc1)c1cnc(-c2ccccn2)nc1C(F)(F)F returned TGFb SMAD3 inh inactive, HT1080 IDH1KD tx inactive, DT40 TDP1 CPT inactive, DT40 TDP1 no CPT inactive, HepG2 viability inactive and HT1080-NT tox inactive.
CCCCNC(=O)C1(C)CCN1C(=O)c1cc(-c2ccccc2)cs1 (stereo unspecified) was read as TGFb SMAD3 inh inactive, HT1080 IDH1KD tx inactive, DT40 TDP1 CPT inconclusive, DT40 TDP1 no CPT inconclusive, HepG2 viability inactive and HT1080-NT tox inactive.
Screening O=c1cc(COc2ccccc2Cl)nc2scc(-c3ccccc3)n12 returned TGFb SMAD3 inh inactive, DT40 TDP1 CPT inconclusive, DT40 TDP1 no CPT inconclusive and HepG2 viability inactive.
Screening O=C(CSc1c2c(nc3ccccc13)CCC2)Nc1ccc(F)cc1F returned TGFb SMAD3 inh inconclusive, DT40 TDP1 CPT inconclusive, DT40 TDP1 no CPT inconclusive and HepG2 viability inactive.
For O=c1[nH]c(C2CCN(S(=O)(=O)Cc3ccccc3)CC2)nc2c1nnn2Cc1cccc(Cl)c1 the results were TGFb SMAD3 inh inconclusive, HT1080 IDH1KD tx inconclusive, DT40 TDP1 CPT 16µM, DT40 TDP1 no CPT 18µM, HepG2 viability inactive and HT1080-NT tox inconclusive.
COc1ccc(C2=CCCCCC2)cc1OC was read as TGFb SMAD3 inh inactive, HT1080 IDH1KD tx inactive, DT40 TDP1 CPT inconclusive, DT40 TDP1 no CPT 11.6µM, HepG2 viability inactive and HT1080-NT tox inactive.
For O=C(/C=C/c1ccc(F)cc1)NC(=S)NC1CCCCC1 the results were TGFb SMAD3 inh inactive, HT1080 IDH1KD tx inactive, DT40 TDP1 CPT inactive, DT40 TDP1 no CPT inconclusive, HepG2 viability inactive and HT1080-NT tox inactive.
Screening C=CCNC(=O)c1onc(CSc2ccc(Cl)cc2)c1C(=O)NCC=C returned TGFb SMAD3 inh inconclusive, HT1080 IDH1KD tx inactive, DT40 TDP1 CPT inconclusive, DT40 TDP1 no CPT 16µM, HepG2 viability inactive and HT1080-NT tox inactive.
For CC1CCN(S(=O)(=O)c2ccc(C(=O)Nc3nnc(C4CC4)o3)cc2)CC1 the results were TGFb SMAD3 inh inactive, HT1080 IDH1KD tx inconclusive, DT40 TDP1 CPT 18µM, DT40 TDP1 no CPT inconclusive, HepG2 viability inactive and HT1080-NT tox inactive.
`O=C(NCC(c1cccnc1)N1CCN(Cc2ccccc2)CC1)C(=O)Nc1ccc(Cl)cc1` (stereo unspecified) gave TGFb SMAD3 inh inconclusive, DT40 TDP1 CPT 13µM, DT40 TDP1 no CPT 7.3µM and HepG2 viability inactive.
Screening CCC1CCCCN1C(=O)C(=O)c1cn(CC(=O)N(CC)CC)c2ccccc12 (stereo unspecified) returned TGFb SMAD3 inh inactive, HT1080 IDH1KD tx inactive, DT40 TDP1 CPT inconclusive, DT40 TDP1 no CPT inactive, HepG2 viability inactive and HT1080-NT tox inactive.
Screening CN(C(=O)Nc1ccccc1)C1CCCc2ccccc21 (stereo unspecified) returned TGFb SMAD3 inh inactive, HT1080 IDH1KD tx inactive, DT40 TDP1 CPT inactive, DT40 TDP1 no CPT inconclusive, HepG2 viability inactive and HT1080-NT tox inactive.
`CCOc1ccc(N(CC(=O)Nc2ccccc2Cl)S(C)(=O)=O)cc1` gave TGFb SMAD3 inh inactive, HT1080 IDH1KD tx inconclusive, DT40 TDP1 CPT 18µM, DT40 TDP1 no CPT 26µM, HepG2 viability inactive and HT1080-NT tox inconclusive.
Screening COc1ccccc1NC(=O)CSc1nc(O)c(C/C=C/c2ccccc2)c(=O)[nH]1 returned TGFb SMAD3 inh inactive, DT40 TDP1 CPT inactive, DT40 TDP1 no CPT inactive and HepG2 viability inactive.
Screening CCCCNC(=O)c1nc(-c2cccnc2OC)oc1-c1ccc(Cl)cc1 returned HT1080 IDH1KD tx inactive, DT40 TDP1 CPT 16µM, DT40 TDP1 no CPT 23µM and HT1080-NT tox inactive.
`CC(Sc1ncnc2sc(-c3ccccc3)cc12)C(=O)N1CCNC1=O` (stereo unspecified) gave TGFb SMAD3 inh inactive, HT1080 IDH1KD tx inactive, DT40 TDP1 CPT 18µM, DT40 TDP1 no CPT inconclusive, HepG2 viability inactive and HT1080-NT tox inactive[9.24 µM].
Screening CCOC(=O)C1(Cc2ccccc2)CCN(Cc2ccon2)CC1 returned TGFb SMAD3 inh inactive, HT1080 IDH1KD tx inactive, DT40 TDP1 CPT inactive, DT40 TDP1 no CPT inactive, HepG2 viability inactive and HT1080-NT tox inactive.
Screening COc1ccc(NC(C)=O)cc1CP(=O)(c1ccccc1)c1ccccc1 returned TGFb SMAD3 inh inactive, HT1080 IDH1KD tx inactive, DT40 TDP1 CPT inactive, DT40 TDP1 no CPT inactive, HepG2 viability inactive and HT1080-NT tox inactive.
Screening C=C1CCC[C@]2(C)C[C@H]3OC(=O)C(CNCCN(CC)CC)[C@H]3CC12 (stereo partly specified) returned TGFb SMAD3 inh inactive, HT1080 IDH1KD tx inconclusive, DT40 TDP1 CPT inconclusive, DT40 TDP1 no CPT 16µM, HepG2 viability inactive and HT1080-NT tox inactive.
Screening Cc1cc(C)c(C)c(S(=O)(=O)N2CCN(C(=O)c3ccccc3OCc3c(C)noc3C)CC2)c1C returned TGFb SMAD3 inh inactive, HT1080 IDH1KD tx inactive, DT40 TDP1 CPT inconclusive, DT40 TDP1 no CPT 18µM, HepG2 viability inactive and HT1080-NT tox inactive.
